Compound activity: PubChem BioAssay, several laboratories
V-ATPase pH = alters yeast V-ATPase proton transport. response, % at 10 µM. S. cerevisiae, pHLuorin cytosolic pH fluorescence. 350,000 compounds, 0.37% hits; in the data active = response mostly above about 7.3%, no sharp cut-off; inactive = mostly below about 5.4%; note: actives read high
ADAM10 inh = inhibits human ADAM10; 370,000 compounds, 0.62% hits; AID 720582; recombinant ADAM10, EDANS/DABCYL FRET peptide cleavage, 3 h; O14672; inhibition, % at 7 µM;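 active = inhibition above a per-campaign cutoff equal to the mean of compounds falling between control-based bounds plus 3 SD, cut at about 20% in these data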;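 note: 0% = DMSO wells while the 100% control is not disclosed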
Target sequence (O14672 214-748 limits assumed): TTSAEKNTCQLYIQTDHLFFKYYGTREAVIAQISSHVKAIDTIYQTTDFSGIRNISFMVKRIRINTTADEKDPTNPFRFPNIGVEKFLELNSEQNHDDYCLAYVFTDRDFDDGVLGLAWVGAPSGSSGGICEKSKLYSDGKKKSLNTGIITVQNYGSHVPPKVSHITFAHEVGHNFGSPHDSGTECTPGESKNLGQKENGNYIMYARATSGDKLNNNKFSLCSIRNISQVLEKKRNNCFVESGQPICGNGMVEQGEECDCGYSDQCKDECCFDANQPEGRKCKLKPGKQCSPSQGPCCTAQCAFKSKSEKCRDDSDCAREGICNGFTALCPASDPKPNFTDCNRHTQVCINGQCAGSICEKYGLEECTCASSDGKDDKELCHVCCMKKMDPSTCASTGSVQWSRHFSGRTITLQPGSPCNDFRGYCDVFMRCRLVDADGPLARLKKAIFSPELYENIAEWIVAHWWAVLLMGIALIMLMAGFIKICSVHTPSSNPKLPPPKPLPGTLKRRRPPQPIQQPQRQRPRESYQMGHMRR
ADAM17 inh = inhibits human ADAM17; P78536; recombinant ADAM17, EDANS/DABCYL FRET peptide cleavage; inhibition, % at 6.95 µM; 370,000 compounds, 0.83% hits;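 active = inhibition above the mean of compounds lying between control limits plus 3 SD, set per campaign, cut at about 8.5% in these data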;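 note: 0% = DMSO-only wells as the low control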
proKLK7 act = proKLK7 (human) activation, primary screen; P49862; purified proKLK7, EDANS-DABCYL substrate fluorescence; 100% is mature enzyme control, 0% vehicle; activation, % at 7 µM; 370,000 compounds, 0.9% hits;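 active = activation above the mean of all tested compounds plus 3 SD, computed per campaign excluding outliers beyond control limits, cut at about 13% in these data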
V-ATPase pH SP = regulators of yeast V-ATPase proton transport. shares compounds with V-ATPase pH. S. cerevisiae pHLuorin cytosolic pH. response, % at 10 µM. 980 compounds, 2% hits. AID 602197; in the data active = response above about 24%;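 note: plate controls were vehicle wells for no effect and positive control wells for full effect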
* hit, by the source's call; i = inactive; x = not tested or not shown. A selection: hits, their analogues and other compounds. The true share with any hit is near 2.3%.

SMILES	V-ATPase pH	ADAM10 inh	ADAM17 inh	proKLK7 act	V-ATPase pH SP
O=C(CN1CCN(c2ccccc2)CC1)N1N=CCC1c1ccccc1 (stereo unspecified)	24*	14	6	0	-3
CC[C@]12c3[nH]c4cc(-c5ccco5)ccc4c3CCN1C(=O)[C@@H](CC(=O)NC/C=C(\C)CCC=C(C)C)C[C@@H]2C(=O)N1CCN(C(=O)C2CC2)CC1	-1	i	-190	-3	x
Cc1ccc(CN2CC=CS2(=O)=O)cc1	x	0	-3	0	x
CN1CCN(c2nc3c(c(=O)n(C)c(=O)n3C)n2Cc2ccc(Cl)cc2)CC1	8.0*	-4	5	1	-8
CCOC(=O)CC(=O)CSc1nnc2c(n1)[nH]c1ccccc12	-3	2	-2	-1	-1
CCn1c(Cc2cccs2)nnc1SCC(=O)Nc1ccc2c(c1)OCCO2	x	-2	3	1	x
O=C(NC1=NCCS1)c1cccc(F)c1	-2	-12	-5	0	-2
CCOC(=O)NN1C(=O)c2ccccc2NC1c1ccccc1F (stereo unspecified)	-2	i	-200	6	x
Nc1nc(NCc2ccco2)nc(N2CCCCCC2)c1[N+](=O)[O-]	23*	11	0	0	1
NC(=O)[C@H]1CC2(CC(c3cccc(NC(=O)CC(c4ccccc4)c4ccccc4)c3)=NO2)CN1C(=O)C(c1ccccc1)c1ccccc1 (stereo partly specified)	-2	19	13*	0	x
O=C(NCCc1cccs1)c1ccc(Cl)c(Cl)c1	8.8*	6	-3	0	1
COc1ccc(-c2nnc(NC(=O)c3ccccc3C)o2)cc1	12*	7	0	0	7
COc1ccc([C@H]2C[C@@H](O)[C@H](n3cc(-c4ccc(F)cc4)nn3)CN2C(=O)C2CCCCC2)cc1	7.0*	-1	2	0	1
CCOc1cc(C)nc(NCc2ccccc2)n1	3	0	0	0	x
CCCCNC(=O)NS(=O)(=O)c1ccc(NC(=O)CSc2nnc(-c3ccc(Cl)cc3)n2N)cc1	x	-5	-3	0	x
O=C(CSc1nnc(-c2ccccc2)o1)OCc1ccccc1	-5	0	-3	0	3
CC1=C(C(N)=O)C(c2cccc(O)c2)n2nc(CCCO)nc2N1 (stereo unspecified)	7.2*	-17	-4	0	-2
CC(CN1CCOCC1)OC(=O)Cc1ccc(Cl)cc1 (stereo unspecified)	11*	-16	-11	1	2
COc1ccc(-n2nc(C(=O)NCC(=O)Nc3cc(OC)c(OC)c(OC)c3)c3ccccc3c2=O)cc1	7	9	-1	-8	x
CC(C)[C@H](NC(=O)c1ccccc1)C(=O)N1CCC[C@H]1C(=O)NCCc1ccccc1Cl	x	-2	1	0	x
O=C(c1ccccc1)N1CN2CN(C(=O)c3ccccc3)CC([N+](=O)[O-])(C2)C1	46*	-1	-1	0	-3
O=C(c1cccnc1)N1CCN(Cc2ccc3ccccc3c2)CC1	10*	1	-2	0	0
Nc1nnc(SCCCC(=O)c2ccc(F)cc2)s1	0	-1	-2	0	-4
Cc1ccc(CCNS(=O)(=O)c2cc3c(cc2C)n(C)c(=O)c(=O)n3C)cc1	10*	-131	-27	2	2
CC(COc1ccc(Cl)cc1)CN1CCC(C(O)(c2ccccc2)c2ccccc2)CC1 (stereo unspecified)	x	4	-1	0	x
SMILES	V-ATPase pH	ADAM10 inh	ADAM17 inh	proKLK7 act	V-ATPase pH SP
CCN1CCN(Cc2ccc(NC(=O)c3cc(NC(=O)C(=O)c4c[nH]c5ccccc45)cc(OC)c3)cc2C(F)(F)F)CC1	2	22*	9.0*	-3	x
C=CCCC[C@H]1OC(=O)[C@H](C)NC(=O)[C@H](C(C)C)NC(=O)[C@@H]2CCCN2C(=O)[C@H](Cc2ccccc2)OC(=O)[C@@H](C(C)C)N(C)C(=O)[C@H](C(C)C)NC(=O)C1(C)C	x	9	-2	1	x
CN(c1ccccc1)c1ccc(/C=C(\CCC(=O)O)c2nc3ccccc3s2)cc1[N+](=O)[O-]	1	18	9.8*	0	x
COCC1CCN(C(=O)c2cc(COc3ccccc3SC)on2)C1 (stereo unspecified)	-5	-2	0	0	x
COc1nc(N(C)C)nc(N(C#N)S(=O)(=O)c2ccc(C)cc2)n1	11*	-7	0	0	-4
CCOc1ccc(NC(=O)CCC(=O)N/N=C(\C)c2cccs2)cc1	8.8*	9	0	0	1
Cc1cccc(OCC(O)Cn2ccnc2C)c1 (stereo unspecified)	13*	16	6	0	x
O=S1(=O)N[C@@H](Cc2ccccc2)COc2cc(NC3CC3)ccc21	x	-3	1	-1	x
